Data from the supplement of paper PMC13380429.

The compounds below were run on Vero E6 infected with SARS-CoV-2 (assay: morphology score (similarity to uninfected cells); higher = more like uninfected cells). Conditions: 24 h.
In the case of NC1=N[C@@](c2cccc(-c3cncnc3)c2)(c2ccnc(C(F)F)c2)c2cccc(F)c21 (10 µM), the morphology score is reported as 0.163. For Nc1nc2[nH]cnc2c(=S)[nH]1 [thioguanine] (0.833333 µM), the morphology score was 0.218. Compound Nc1ncnc2c1C(=O)N(c1ccc([C@H]3CC[C@H](CC(=O)O)CC3)cc1)CCO2 (10 µM) has a morphology score of 0.118. With CC(SC(=O)c1cccs1)C(=O)NCC(=O)O (stereo not given) [stepronin] (10 µM) the morphology score was -0.0157. Compound O=c1[nH]c(=O)n([C@H]2C[C@H](O)[C@@H](CO)O2)cc1I [idoxuridine] (10 µM) has a morphology score of 0.0252. For CN[C@@H](C)CCC=C(C)C [isometheptene-mucate] (10 µM), the morphology score was -0.0576. Work on COC(=O)c1ccc2c(c1)nc(NC(=O)c1ccccc1)n2CCCc1ccccc1 (10 µM) yielded a morphology score of 0.0334. O=C(Nc1cc(C(F)(F)F)cc(C(F)(F)F)c1)c1cc(Cl)ccc1O [IKK-2-inhibitor-V] (10 µM) gave a morphology score of -0.2. CC(C)(C)CC(C)(C)c1ccc(O)c(Cc2ccc(Cl)cc2Cl)c1 [clofoctol] (10 µM) showed a morphology score of 0.121. CCn1nc(C(=O)O)c(=O)c2cc3c(cc21)OCO3 [cinoxacin] (10 µM) was tested, and the morphology score was -0.0392. In the case of O=C(O)CSc1nnc(Br)n1-c1ccc(C2CC2)c2ccccc12 [lesinurad] (10 µM), the morphology score is reported as 0.0859. For O=C(O)[C@]1(Cc2cccc(Nc3nccs3)n2)CC[C@@H](Oc2cccc(Cl)c2F)CC1 (0.833333 µM), the morphology score was 0.175. In the case of Nc1ccc(O)c(C(=O)O)c1 [mesalazine] (10 µM), the morphology score is reported as 0.0799. In the case of CCCCCCCCCCCCCCCC[N+](C)(C)C [cetrimonium] (0.833333 µM), the morphology score is reported as -0.199. In the case of CN(C)CCn1cc(S(=O)(=O)c2cccc(F)c2)c2cccnc21 (10 µM), the morphology score is reported as -0.0241. NS(=O)(=O)c1cc(C(=O)O)c(NCc2ccco2)cc1Cl [furosemide] (10 µM) gave a morphology score of 0.0455. In the case of CCN(CC)CCCC(C)Nc1ccnc2cc(Cl)ccc12 (stereo not given) [chloroquine] (10 µM), the morphology score is reported as 0.554. Work on Cc1ccc2c(-c3ccccc3)nc(=O)n(C(C)C)c2c1 [proquazone] (10 µM) yielded a morphology score of 0.0698. Compound C[C@H](Cc1ccc(O)c(O)c1)[C@@H](C)Cc1ccc(O)c(O)c1 [masoprocol] (10 µM) has a morphology score of 0.0645. With Cc1cc(Nc2nc(N[C@@H](C)c3ncc(F)cn3)ncc2Cl)[nH]n1 (10 µM) the morphology score was 0.046. Compound CC(C)Nc1cc(-c2c[nH]c(C(=O)N[C@H](CO)c3cccc(Cl)c3)c2)c(Cl)cn1 (0.833333 µM) has a morphology score of -0.017. Compound OCCn1cc(-c2ccc3c(c2)CC/C3=N\O)c(-c2ccncc2)n1 (10 µM) has a morphology score of 0.0962. CN1[C@@H]2CC[C@H]1C[C@@H](OC1c3ccccc3CCc3ccccc31)C2 [deptropine] (0.833333 µM) showed a morphology score of 0.24. Clc1ccc(CO/N=C(\Cn2ccnc2)c2ccc(Cl)cc2Cl)c(Cl)c1 [oxiconazole] (10 µM) was tested, and the morphology score was -0.0771. With COc1cc(S(C)(=O)=O)ccc1Nc1nc2ccc(-c3ccc(NC(=O)[C@H](C)c4ccc(F)cc4)cc3)cn2n1 (10 µM) the morphology score was -0.122. In the case of O=C(OCC(COC(=O)c1cccnc1)(COC(=O)c1cccnc1)COC(=O)c1cccnc1)c1cccnc1 [niceritrol] (0.833333 µM), the morphology score is reported as 0.129. Work on COc1c(C)c(C(=O)c2ccc(N)c(C(=O)O)c2)n2ccccc12 (10 µM) yielded a morphology score of 0.0882. In the case of O=C(Oc1ccccc1)c1ccccc1O [phenyl-salicylate] (10 µM), the morphology score is reported as -0.0306. COc1cc2c(NC3CCN(C(C)C)CC3)nc(C3CCCCC3)nc2cc1OCCCN1CCCC1 (10 µM) was tested, and the morphology score was 0.297. CC1(C)CC(O)CC(C)(C)N1[O] [tempol] (10 µM) was tested, and the morphology score was 0.209. With C[C@H](Oc1cc(-c2cnn(C3CCNCC3)c2)cnc1N)c1c(Cl)ccc(F)c1Cl [crizotinib-(S)] (10 µM) the morphology score was 0.602. With COc1cc([C@@H]2c3cc4c(cc3[C@@H](O[C@@H]3O[C@@H]5CO[C@@H](C)O[C@H]5[C@H](O)[C@H]3O)[C@H]3COC(=O)[C@H]23)OCO4)cc(OC)c1O [etoposide] (10 µM) the morphology score was -0.114. CCc1ccc2c(-c3cccc(Cl)c3)nc(=O)n(CC)c2n1 (10 µM) was tested, and the morphology score was 0.375. Work on CC(=O)OCC1=C(C(=O)O)N2C(=O)[C@@H](NC(=O)CS/C(=N/C(C)C)NC(C)C)[C@H]2SC1 [cefathiamidine] (10 µM) yielded a morphology score of 0.162. With NC(=O)CCCCC1CCSS1 (stereo not given) [lipoamide] (10 µM) the morphology score was -0.0248. C[C@H](Nc1ncnc2nc[nH]c12)c1cc2cccc(Cl)c2c(=O)n1-c1ccccc1 [duvelisib] (0.833333 µM) was tested, and the morphology score was 0.0653. In the case of C[C@H]1N=C(N(C)C)N=C(N)N1 [imeglimin] (10 µM), the morphology score is reported as 0.0246. Compound C[C@]12C=CC(=O)C=C1CC[C@@H]1[C@@H]2[C@@H](O)C[C@@]2(C)[C@H]1CC[C@]2(O)C(=O)COC(=O)CCC(=O)O [prednisolone-hemisuccinate] (10 µM) has a morphology score of 0.166. Cc1c(CN2CCN(C(=O)[C@H](C)O)CC2)sc2c(N3CCOCC3)nc(-c3cnc(N)nc3)nc12 (10 µM) gave a morphology score of -0.0562. COc1cc(OC)c(C(=O)CCCN2CCCC2)c(OC)c1 [buflomedil] (10 µM) showed a morphology score of 0.0545.
